# TRPML1 agonist – agonists of human TRPML1 channel; actives 0.12% (n = 410,000); TRPML1-expressing cells, Ca2+ dye fluorescence, FDSS; AID 624414; Q9GZU1; activation, % (no concentration beside the values); in the data active = activation above about 50%; inconclusive = mostly about 30% to 49%; note: 0% is about no effect
#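 In this qHTS format, compounds were pin-transferred onto Ca8-dye-loaded TRPML1-DL cells induced with Tet overnight, and intracellular Ca2+ fluorescence was recorded kinetically for 110 s after a 10 s baseline. A subsequent 4uM final 54-4 (EC80) addition followed by a second 110 s read served as the antagonist phase.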
# TRPV1 PAM – human TRPV1 potentiation | potentiation, % at 8.33 µM | actives 0.02% (n = 320,000) | TRPV1-expressing cells, Fluo-8 calcium influx, capsaicin EC20 potentiation | Q8NER1; in the data active = potentiation above about 80%; inconclusive = between about 30% and that limit; note: 0% is about no effect
# Target sequence (Q8NER1 whole entry, looked up): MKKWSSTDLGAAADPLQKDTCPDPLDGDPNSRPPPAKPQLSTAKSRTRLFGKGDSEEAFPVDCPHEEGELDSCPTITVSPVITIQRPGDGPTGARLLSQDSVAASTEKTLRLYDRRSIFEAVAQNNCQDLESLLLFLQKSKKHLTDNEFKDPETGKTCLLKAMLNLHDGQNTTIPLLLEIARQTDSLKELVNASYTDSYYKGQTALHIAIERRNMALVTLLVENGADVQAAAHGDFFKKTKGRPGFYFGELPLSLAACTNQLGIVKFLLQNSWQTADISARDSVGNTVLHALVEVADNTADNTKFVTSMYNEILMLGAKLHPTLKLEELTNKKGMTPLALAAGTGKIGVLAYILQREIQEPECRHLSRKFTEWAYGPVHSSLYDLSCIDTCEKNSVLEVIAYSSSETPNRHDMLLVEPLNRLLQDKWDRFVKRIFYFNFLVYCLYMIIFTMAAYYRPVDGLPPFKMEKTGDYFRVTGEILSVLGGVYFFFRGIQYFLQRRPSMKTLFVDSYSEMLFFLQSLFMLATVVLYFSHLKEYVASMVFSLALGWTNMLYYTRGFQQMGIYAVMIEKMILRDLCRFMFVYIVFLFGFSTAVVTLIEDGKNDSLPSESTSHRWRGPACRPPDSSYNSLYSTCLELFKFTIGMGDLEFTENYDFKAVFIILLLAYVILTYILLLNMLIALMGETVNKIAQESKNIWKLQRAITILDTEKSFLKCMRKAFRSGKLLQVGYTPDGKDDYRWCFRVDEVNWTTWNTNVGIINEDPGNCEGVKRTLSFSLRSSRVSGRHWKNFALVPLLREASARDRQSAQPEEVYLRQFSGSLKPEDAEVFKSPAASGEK
#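 Fluo-8 calcium influx in TRPV1-expressing cells, kinetic read (ex 480/em 520 nm). Compound added and read 3 min for agonist activity, followed by capsaicin at EC20 final and 2 min further read for enhancement.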
# TRPML1 blocker – inhibitors of human TRPML1 channel. Q9GZU1. TRPML1-inducible cells, Ca2+ dye fluorescence, FDSS; stronger effect = lower value; inhibition of EC80 agonist-evoked calcium signal. activity change, negative = inhibition, % (no concentration beside the values). actives 0.02% (n = 390,000); in the data active = activity change below about -50%; inconclusive = between about -30% and that limit;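 note: stimulus is agonist 54-4 at its EC80 concentration; % is set by controls: 0 for no effect and ±100 for the full control effect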
#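 Tet-induced TRPML1-DL cells loaded with Ca8 no-wash calcium dye were read kinetically on FDSS. Compound addition was followed by EC80 agonist 54-4 (4 uM final); inhibition was read over 110 s.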
# TRHR PAM – TRH receptor (human) allosteric enhancement. TRHR cells, fluo-8 calcium fluorescence, EC20 TRH enhancement. P34981. enhancement, % at 2 µM. actives 0.66% (n = 360,000); in the data active = enhancement above about 30%; note: 0% is about no effect
#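 TRHR-expressing cells loaded with fluo-8 calcium dye were read kinetically (ex 480/em 530) during compound addition, then stimulated with an EC20 of TRH (10 nM final). Enhancement of the Gq-mediated intracellular calcium response was scored.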
# TRHR agonist – activates the human TRH receptor | P34981 | TRHR cells, calcium flux fluo-8, FDSS agonist mode | activation, % at 2 µM | actives 0.18% (n = 360,000) | AID 493084; in the data active = activation above about 30%; note: 0% is about no effect
#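 Fluo-8-loaded TRHR cells; 10 s baseline, compound added, kinetic Ca2+ fluorescence read 1/s, agonist mode.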
# TRPV1 agonist – activates the human vanilloid receptor TRPV1; actives 0.19% (n = 320,000); activation, % at 8.33 µM; TRPV1-expressing cells, Fluo-8 calcium influx, agonist mode; Q8NER1; in the data active = activation above about 80%; inconclusive = between about 30% and that limit; note: 0% is about no effect
#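 TRPV1-expressing cells were cultured overnight at 35.5C and loaded with Fluo-8 calcium dye for 40 to 90 min at room temperature. After a 10 s baseline, compound was added and calcium influx was read kinetically for 3 min (ex 480/em 520 nm).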
# * hit, by the source's call; ? = inconclusive; . = not tested or not shown; ! = not active in a repeat. Rows were chosen to be rich in hits. Some 0.99% of all compounds tested hit in one or more screens of this group.
SMILES,TRPML1 agonist,TRPV1 PAM,TRPML1 blocker,TRHR PAM,TRHR agonist,TRPV1 agonist
CN(C)c1ccc(/C=C/c2c(Cl)cnc3ccccc23)cc1,3,.,.,.,.,.
CN(C)c1ccc(/C=C/c2cccc3cc4ccccc4nc23)cc1,0,.,.,.,.,.
O=C(/C=C/c1cccc2ccccc12)N1CCOCC1,1,-19,-1,3,0,92*
CC(C)CC1Nc2ncnc(N3CCCCC3)c2N(Cc2ccc(Br)cc2)C1=O (configuration not stated),1,1,13,-4,0,82*
Nc1ccc2nc3c(=O)n(C4CCCCC4)c(=O)[nH]c3nc2c1,80*,-10,-10,29,128*,?
CS(=O)(=O)N(CC(=O)N1CCc2ccccc2C1)c1cccc([N+](=O)[O-])c1,0,-9,12,32*,0,2
Cn1c(CNC(=O)CSc2n[nH]c(-c3ccccc3)n2)nc2ccccc21,0,.,4,4,0,.
Cc1ccc(OCC(=O)N/N=C\c2cccs2)c([N+](=O)[O-])c1,2,?,2,-3,-1,-5
C=CCOc1c(Br)cc(CNc2ccc(NC(=O)CCC)cc2)cc1OCC,2,4,6,-2,0,-3
NCCCC(=O)N1c2ccccc2Sc2ccc(Cl)cc21,0,-10,10,18,3,2
CC(=O)c1ccc(NC(=O)c2ccc3snnc3c2)cc1,0,-10,1,-14,1,?
CCOC(=O)c1ccccc1NC(=O)COC(=O)C(CC(C)C)NC(N)=O (configuration not stated),0,3,-9,41*,-1,4
Cc1ccc(NC(=O)c2c(C)oc3ncn(CC(C)C)c(=O)c23)nc1,1,.,?,31*,-2,.
CC1CC(C)CN(CCCNC(=O)c2csc3c2CCCC3)C1 (configuration not stated),0,7,-5,36*,0,3
COc1ccc(S(=O)(=O)N2CC3CCCN3c3ccc(C(F)(F)F)cc32)cc1 (configuration not stated),80*,?,-7,3,0,-1
O=C(NN=Cc1c(O)ccc2ccccc12)c1ccncc1,?,.,-5,.,.,.
Cc1ccc(S(=O)(=O)N2CCN(c3nc(Nc4ccccc4O)nc4ccccc34)CC2)cc1,0,.,.,.,.,.
CCOc1ccc2c(c1)c(=O)c(S(=O)(=O)c1ccc(Cl)cc1)cn2Cc1ccccc1C,-1,.,62,40*,1,.
COc1cc(/C=N/NC(=O)CCN2CCCCC2)ccc1O,0,3,14,34*,1,-1
CCCCn1nnnc1C(c1ccccc1)N1CCCN(Cc2ccc(F)cc2)CC1 (configuration not stated),0,.,.,.,.,.
Cc1cccc(Nc2nc(C#N)nc(NC3CCCC3)n2)c1,.,.,.,-2,1,.
CCOc1ccccc1C(=O)Nc1ccc(C(=O)c2ccccc2)cc1,2,6,63,-11,-2,-2
O=C(N/N=C/c1ccc(OC(=O)c2ccccc2Cl)cc1)c1ccccn1,-1,4,-2,31*,0,14
Cc1n[nH]c(C)c1CCN(C)C(=O)C1CCC(=O)N(CC2CCCCC2)C1 (configuration not stated),0,1,-1,3,1,-1
O=C(Nc1nc2c(s1)CN(Cc1ccccc1)CC2)c1cccc(S(=O)(=O)N2CCc3ccccc32)c1,9,12,-6,-5,46*,14
SMILES,TRPML1 agonist,TRPV1 PAM,TRPML1 blocker,TRHR PAM,TRHR agonist,TRPV1 agonist
COc1ccc(S(=O)(=O)n2cccc2)c(OC)c1,0,4,25,32*,0,1
S=c1[nH]nc(-c2ccccn2)n1/N=C/c1ccc(Cl)c(Cl)c1,0,26,9,-5,-1,1
CCCOC(=O)N1CCN(/[N+]([O-])=N/Oc2ccc([N+](=O)[O-])cc2[N+](=O)[O-])CC1,1,.,45,.,.,.
Cc1ccc(C(=O)Nc2ccc3c(c2)CCC3)cc1,2,0,-4,35*,-2,?
O=C(NC1CCN(C(=O)Nc2ccc(F)cc2)CC1)c1ccc(F)cc1,-1,8,-5,39*,-1,4
C=CCC1NS(=O)(=O)OC(CCCC)C1O (configuration not stated),0,-7,5,34*,0,1
COc1ccc2cc3c(N)c(C(=O)NCc4ccco4)sc3nc2c1,1,5,1,51*,1,2
COc1ccc2nc(N3CCCCC3)c(C#N)cc2c1,62*,7,-12,16,0,-1
CCc1nn2c(-c3ccco3)ccnc2c1-c1ccccc1,1,.,-4,8,2,.
CC1(c2ccccc2)NC(=O)N(CCOc2ccccc2)C1=O (configuration not stated),-1,20,7,6,0,11
Cc1nn2c(=O)c3c4c(sc3nc2n1-c1ccccc1)COC(C)(C)C4,1,-24,8,40*,-1,16
O=C(N/N=C\c1cccc(OC(=O)c2ccco2)c1)c1ccc2c(c1)OCO2,2,-1,3,33*,6,13
O=C(NCc1ccon1)C1CCC(=O)N(Cc2cccc(C(F)(F)F)c2)C1 (configuration not stated),1,2,?,2,2,-7
CCOC(=O)c1[nH]c2ccc(C)cc2c1NC(=O)CN1CCCCC1,0,5,2,-4,0,?
CCCNC(=O)/C=C/c1ccc(C(C)C)cc1,2,-19,-23,35*,-1,?
CCN(CC)c1ccc2cc(-c3nnc(-c4ccncc4)o3)c(=O)oc2c1,116*,?,?,12,285*,107*
CC1CC(C)CN(S(=O)(=O)c2ccc(C(C)(C)C)cc2)C1 (configuration not stated),56*,2,-13,-12,0,23
CC(C(=O)c1ccccc1)[n+]1cccc(Cl)c1 (configuration not stated),-1,.,.,.,.,.
Cc1cccc(Cn2nnc(C(=O)Nc3cc(C)ccc3C)c2N)c1,-1,.,4,-10,0,.
CCc1nc(SCC(=O)Nc2cccc3ccccc23)[nH]c(=O)c1C,1,5,-19,-6,0,-1
Cc1ccc(C(=O)OC2OC(=O)C(Cl)=C2N2CCOCC2)cc1 (configuration not stated),-1,1,9,30*,1,-1
N#C/C(=C\c1ccccn1)c1nc2ccccc2s1,27,4,-13,3,45*,?
CC(C)c1ccc(N2C(=O)/C(=C/N(C)C)SC2=S)cc1,23,-4,-4,14,47*,23
